This passage reports binding signal results from paper PMC7862700, “An all-to-all approach to the identification of sequence-specific readers for epigenetic DNA modifications on cytosine”.

Common to all, as to assay: DAPPL (digital affinity profiling via proximity ligation, sequencing); 10 mM Tris-HCl pH 7.5, 50 mM NaCl, 1 mM DTT, 4% glycerol, room temperature, 30 min; GST-TFs on glutathione beads, 16-mer random dsDNA library, 0.1% formaldehyde crosslink after washing; high values mean tight binding
Conditions in all cases: protein: recombinant; tags: N-terminal GST; dsDNA, one strand shown

One assay has as its target T1, FLI1 (Homo sapiens, UniProt Q01543 1-452).
T1 sequence: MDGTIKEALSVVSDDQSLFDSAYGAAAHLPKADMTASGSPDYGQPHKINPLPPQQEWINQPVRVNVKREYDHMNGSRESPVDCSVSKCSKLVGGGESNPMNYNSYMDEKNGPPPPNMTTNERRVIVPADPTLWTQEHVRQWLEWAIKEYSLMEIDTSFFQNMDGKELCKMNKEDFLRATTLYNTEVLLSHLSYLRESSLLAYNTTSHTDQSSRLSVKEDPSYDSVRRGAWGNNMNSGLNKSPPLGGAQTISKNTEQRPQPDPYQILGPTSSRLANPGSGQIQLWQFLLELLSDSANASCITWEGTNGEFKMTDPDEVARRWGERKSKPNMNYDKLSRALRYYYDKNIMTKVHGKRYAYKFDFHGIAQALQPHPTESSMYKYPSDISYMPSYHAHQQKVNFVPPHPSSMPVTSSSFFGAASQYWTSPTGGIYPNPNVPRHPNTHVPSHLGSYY
The method, boiled down:
(§1)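 The binding signal reported is, for every hexamer, its read frequency for a factor over its read frequency for the tag-only sample. Reads came from pools of yeast-expressed, GST-fused human transcription factors on glutathione beads, barcoded with DNA and mixed with that sample, which were incubated with 200 nmole of a random double-stranded 16-mer DNA library in Tris/NaCl/DTT/glycerol buffer at room temperature for 30 min. After washing, the pools were crosslinked with 0.1% formaldehyde, proximity-ligated with BsaI/T4 ligase for 1 h at 37 °C, PCR-amplified and sequenced on an Illumina NextSeq500.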

The target of a further assay is T2, ELK1 (Homo sapiens, UniProt P19419 1-428).
T2 sequence: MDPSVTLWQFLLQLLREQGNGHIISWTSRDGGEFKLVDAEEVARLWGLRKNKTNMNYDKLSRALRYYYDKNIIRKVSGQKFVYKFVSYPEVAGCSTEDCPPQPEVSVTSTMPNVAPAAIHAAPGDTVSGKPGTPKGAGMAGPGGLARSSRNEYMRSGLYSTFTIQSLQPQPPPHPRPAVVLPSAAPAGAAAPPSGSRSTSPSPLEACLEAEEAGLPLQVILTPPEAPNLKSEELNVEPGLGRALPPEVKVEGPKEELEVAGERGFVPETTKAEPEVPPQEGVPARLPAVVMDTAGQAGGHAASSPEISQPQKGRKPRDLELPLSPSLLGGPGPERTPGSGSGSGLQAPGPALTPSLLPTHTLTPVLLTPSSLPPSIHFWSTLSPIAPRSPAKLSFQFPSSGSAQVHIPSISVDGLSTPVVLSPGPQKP
The gist of the method: as §1

A further assay addresses T3, GABPA (Homo sapiens, UniProt Q06546 1-454).
T3 sequence: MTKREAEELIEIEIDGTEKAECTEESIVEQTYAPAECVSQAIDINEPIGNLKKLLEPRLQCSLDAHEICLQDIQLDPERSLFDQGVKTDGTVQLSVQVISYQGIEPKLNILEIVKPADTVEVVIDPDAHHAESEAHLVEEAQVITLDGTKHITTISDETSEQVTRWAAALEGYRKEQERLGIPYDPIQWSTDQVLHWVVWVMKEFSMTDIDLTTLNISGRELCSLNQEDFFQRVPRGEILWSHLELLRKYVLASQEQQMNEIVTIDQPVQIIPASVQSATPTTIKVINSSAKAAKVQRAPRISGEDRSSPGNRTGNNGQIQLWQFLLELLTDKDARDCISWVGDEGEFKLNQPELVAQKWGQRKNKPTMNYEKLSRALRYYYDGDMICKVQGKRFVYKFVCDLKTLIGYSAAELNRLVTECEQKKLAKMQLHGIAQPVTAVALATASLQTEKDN
The gist of the method: as §1

A further assay deals with T4, ERG (Homo sapiens, UniProt P11308 1-479).
T4 sequence: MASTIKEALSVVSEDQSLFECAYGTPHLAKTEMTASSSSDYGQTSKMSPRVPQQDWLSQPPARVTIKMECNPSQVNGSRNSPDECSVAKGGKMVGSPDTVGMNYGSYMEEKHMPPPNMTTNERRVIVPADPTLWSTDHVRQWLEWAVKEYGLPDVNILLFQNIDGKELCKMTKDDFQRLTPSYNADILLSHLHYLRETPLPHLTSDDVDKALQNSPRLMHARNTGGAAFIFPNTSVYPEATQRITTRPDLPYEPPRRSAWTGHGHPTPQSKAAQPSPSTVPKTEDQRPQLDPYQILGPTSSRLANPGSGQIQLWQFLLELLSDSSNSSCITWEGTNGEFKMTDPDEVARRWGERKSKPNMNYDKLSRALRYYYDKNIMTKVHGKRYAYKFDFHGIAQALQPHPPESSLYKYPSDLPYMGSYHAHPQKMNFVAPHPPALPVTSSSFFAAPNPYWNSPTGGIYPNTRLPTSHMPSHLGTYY
The gist of the method: as §1

The next assay deals with ELF1 (Homo sapiens, UniProt P32519 1-619). The gist of the method: as §1
Another assay has as its target T5, EHF (Homo sapiens, UniProt Q9NZC4 1-300).
T5 sequence: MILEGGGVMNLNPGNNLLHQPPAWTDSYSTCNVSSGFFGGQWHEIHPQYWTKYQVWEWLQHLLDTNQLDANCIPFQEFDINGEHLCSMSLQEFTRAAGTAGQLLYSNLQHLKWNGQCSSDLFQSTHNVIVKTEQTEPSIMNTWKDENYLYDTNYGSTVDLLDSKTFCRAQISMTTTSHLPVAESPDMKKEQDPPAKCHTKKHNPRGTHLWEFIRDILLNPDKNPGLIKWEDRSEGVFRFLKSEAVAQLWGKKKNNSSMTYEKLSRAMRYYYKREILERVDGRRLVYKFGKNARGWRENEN
The method, boiled down:
as §1

The target of the next assay is SPI1 (Homo sapiens, UniProt P17947 1-270). The gist of the method:
as §1

The target of the next assay is SPIB (Homo sapiens, UniProt Q01892 1-262). The method, boiled down: as §1
A further assay addresses T6, ELK3 (Homo sapiens, UniProt P41970 1-407).
T6 sequence: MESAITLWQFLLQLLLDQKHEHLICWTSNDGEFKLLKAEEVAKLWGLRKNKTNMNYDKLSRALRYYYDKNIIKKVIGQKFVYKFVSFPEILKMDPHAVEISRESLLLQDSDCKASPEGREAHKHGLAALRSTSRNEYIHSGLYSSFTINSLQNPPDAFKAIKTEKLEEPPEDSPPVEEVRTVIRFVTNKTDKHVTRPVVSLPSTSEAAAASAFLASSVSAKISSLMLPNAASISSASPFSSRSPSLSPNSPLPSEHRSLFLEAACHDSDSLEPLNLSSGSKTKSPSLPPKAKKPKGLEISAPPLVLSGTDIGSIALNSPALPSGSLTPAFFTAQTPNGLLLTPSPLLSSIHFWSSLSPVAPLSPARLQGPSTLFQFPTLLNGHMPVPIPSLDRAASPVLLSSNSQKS
The gist of the method:
as §1

For another assay, the target named is T7, FEV (Homo sapiens, UniProt Q99581 1-238).
T7 sequence: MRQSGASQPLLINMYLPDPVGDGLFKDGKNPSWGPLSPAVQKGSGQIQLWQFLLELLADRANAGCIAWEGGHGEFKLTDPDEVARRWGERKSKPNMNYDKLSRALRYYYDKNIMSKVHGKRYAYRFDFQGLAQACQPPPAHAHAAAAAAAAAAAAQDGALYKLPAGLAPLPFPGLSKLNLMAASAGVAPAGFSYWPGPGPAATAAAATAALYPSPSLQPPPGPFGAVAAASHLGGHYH
The gist of the method:
as §1

In the next assay the target is ETV5 (Homo sapiens, UniProt P41161 1-510). The method, boiled down:
as §1

The next assay concerns the target T8, SPIC (Homo sapiens, UniProt Q8N5J4 1-248).
T8 sequence: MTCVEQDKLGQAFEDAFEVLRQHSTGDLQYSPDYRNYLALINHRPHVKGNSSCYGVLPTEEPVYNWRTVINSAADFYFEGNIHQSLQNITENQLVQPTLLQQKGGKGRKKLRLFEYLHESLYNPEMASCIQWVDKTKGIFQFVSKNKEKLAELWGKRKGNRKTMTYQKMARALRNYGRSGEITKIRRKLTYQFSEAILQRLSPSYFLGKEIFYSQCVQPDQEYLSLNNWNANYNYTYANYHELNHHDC
The method, boiled down:
as §1

The next assay addresses ELF4 (Homo sapiens, UniProt Q99607 1-663). The method, boiled down:
as §1

For the next assay, the target named is T9, ELK4 (Homo sapiens, UniProt P28324-2 1-405).
T9 sequence: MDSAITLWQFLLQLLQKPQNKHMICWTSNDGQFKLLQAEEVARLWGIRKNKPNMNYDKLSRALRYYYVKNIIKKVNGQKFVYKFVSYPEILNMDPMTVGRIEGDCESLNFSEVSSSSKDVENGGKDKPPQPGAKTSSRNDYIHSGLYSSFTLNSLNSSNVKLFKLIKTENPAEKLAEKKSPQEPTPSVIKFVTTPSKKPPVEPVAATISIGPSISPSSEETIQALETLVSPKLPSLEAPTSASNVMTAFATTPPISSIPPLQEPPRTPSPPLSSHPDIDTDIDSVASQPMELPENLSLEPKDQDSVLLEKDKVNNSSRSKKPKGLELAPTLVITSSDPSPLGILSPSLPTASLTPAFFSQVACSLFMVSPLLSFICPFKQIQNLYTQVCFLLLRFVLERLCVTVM
The method, boiled down: as §1

The next assay concerns the target T10, ETV2 (Homo sapiens, UniProt O00321 1-342).
T10 sequence: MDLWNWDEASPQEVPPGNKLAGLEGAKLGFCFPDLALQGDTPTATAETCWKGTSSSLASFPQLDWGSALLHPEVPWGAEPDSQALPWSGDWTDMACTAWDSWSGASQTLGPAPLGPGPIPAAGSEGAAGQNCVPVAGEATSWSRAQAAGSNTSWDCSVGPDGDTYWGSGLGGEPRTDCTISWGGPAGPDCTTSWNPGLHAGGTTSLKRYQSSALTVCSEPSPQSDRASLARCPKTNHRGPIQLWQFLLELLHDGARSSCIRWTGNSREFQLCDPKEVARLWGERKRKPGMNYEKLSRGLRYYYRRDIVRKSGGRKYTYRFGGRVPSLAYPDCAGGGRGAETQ
The method, boiled down:
as §1

For a further assay, the target named is T11, ELF3 (Homo sapiens, UniProt P78545 1-371).
T11 sequence: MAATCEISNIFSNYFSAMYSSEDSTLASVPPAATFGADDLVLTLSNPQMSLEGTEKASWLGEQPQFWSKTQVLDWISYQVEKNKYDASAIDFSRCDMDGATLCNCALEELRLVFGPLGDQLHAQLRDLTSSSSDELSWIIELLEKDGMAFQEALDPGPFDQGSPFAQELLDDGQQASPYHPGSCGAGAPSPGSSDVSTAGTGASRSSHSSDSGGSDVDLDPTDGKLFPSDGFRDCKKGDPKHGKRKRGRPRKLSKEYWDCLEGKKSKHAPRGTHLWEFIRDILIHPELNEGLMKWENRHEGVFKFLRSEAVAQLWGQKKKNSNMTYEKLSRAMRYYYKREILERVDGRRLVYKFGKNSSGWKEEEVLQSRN
The gist of the method: as §1

For another assay, the target named is CRX (Homo sapiens, UniProt O43186 1-299). The method, boiled down: as §1
Sequence of CRX (O43186 whole entry): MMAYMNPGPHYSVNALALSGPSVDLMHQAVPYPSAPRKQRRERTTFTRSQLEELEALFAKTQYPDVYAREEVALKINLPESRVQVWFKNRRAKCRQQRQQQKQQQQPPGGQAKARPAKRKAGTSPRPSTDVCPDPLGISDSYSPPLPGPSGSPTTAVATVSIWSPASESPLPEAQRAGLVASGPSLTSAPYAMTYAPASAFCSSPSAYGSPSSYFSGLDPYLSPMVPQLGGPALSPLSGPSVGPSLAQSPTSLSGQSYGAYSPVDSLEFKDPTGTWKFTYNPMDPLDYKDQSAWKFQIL

Sequence of ETV5 (P41161 whole entry): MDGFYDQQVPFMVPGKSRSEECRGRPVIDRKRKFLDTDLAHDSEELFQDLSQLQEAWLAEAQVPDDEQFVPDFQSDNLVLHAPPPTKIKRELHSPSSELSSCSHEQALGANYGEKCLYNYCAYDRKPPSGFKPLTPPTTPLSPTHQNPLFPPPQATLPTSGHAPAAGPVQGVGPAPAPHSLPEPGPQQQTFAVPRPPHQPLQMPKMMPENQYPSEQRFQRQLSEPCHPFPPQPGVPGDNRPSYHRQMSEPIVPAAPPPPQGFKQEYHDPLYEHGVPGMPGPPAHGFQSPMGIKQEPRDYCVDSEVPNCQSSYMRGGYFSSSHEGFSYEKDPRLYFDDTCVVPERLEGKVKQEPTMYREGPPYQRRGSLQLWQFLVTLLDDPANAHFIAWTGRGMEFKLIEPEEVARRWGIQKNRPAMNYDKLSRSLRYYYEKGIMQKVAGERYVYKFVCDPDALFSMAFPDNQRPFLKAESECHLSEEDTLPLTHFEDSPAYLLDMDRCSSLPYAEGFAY
Sequence of ELF1 (P32519 whole entry): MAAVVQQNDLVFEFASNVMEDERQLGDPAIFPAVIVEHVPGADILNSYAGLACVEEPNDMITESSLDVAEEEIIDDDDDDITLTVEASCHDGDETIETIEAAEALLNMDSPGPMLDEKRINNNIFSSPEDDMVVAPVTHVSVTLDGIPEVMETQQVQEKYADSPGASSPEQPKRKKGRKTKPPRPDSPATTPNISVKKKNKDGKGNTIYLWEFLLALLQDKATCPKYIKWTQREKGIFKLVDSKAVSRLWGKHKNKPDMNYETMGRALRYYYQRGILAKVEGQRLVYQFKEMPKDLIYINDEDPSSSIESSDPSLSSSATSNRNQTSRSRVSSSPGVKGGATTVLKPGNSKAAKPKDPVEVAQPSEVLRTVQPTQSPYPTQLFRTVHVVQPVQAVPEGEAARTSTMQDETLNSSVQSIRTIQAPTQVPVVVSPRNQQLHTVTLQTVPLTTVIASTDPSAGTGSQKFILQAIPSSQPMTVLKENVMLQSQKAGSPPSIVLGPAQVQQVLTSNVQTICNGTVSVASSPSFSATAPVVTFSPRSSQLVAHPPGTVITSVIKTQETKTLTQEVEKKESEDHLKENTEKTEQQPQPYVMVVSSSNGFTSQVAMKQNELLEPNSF
Sequence of SPIB (Q01892 whole entry): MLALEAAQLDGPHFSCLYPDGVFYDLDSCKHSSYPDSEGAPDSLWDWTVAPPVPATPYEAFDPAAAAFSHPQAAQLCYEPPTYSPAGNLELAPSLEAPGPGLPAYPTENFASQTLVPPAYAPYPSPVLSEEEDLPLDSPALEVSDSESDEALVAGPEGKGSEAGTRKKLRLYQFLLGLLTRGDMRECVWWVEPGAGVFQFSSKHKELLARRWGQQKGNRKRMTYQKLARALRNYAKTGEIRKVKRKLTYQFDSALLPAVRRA
Sequence of ELF4 (Q99607 whole entry): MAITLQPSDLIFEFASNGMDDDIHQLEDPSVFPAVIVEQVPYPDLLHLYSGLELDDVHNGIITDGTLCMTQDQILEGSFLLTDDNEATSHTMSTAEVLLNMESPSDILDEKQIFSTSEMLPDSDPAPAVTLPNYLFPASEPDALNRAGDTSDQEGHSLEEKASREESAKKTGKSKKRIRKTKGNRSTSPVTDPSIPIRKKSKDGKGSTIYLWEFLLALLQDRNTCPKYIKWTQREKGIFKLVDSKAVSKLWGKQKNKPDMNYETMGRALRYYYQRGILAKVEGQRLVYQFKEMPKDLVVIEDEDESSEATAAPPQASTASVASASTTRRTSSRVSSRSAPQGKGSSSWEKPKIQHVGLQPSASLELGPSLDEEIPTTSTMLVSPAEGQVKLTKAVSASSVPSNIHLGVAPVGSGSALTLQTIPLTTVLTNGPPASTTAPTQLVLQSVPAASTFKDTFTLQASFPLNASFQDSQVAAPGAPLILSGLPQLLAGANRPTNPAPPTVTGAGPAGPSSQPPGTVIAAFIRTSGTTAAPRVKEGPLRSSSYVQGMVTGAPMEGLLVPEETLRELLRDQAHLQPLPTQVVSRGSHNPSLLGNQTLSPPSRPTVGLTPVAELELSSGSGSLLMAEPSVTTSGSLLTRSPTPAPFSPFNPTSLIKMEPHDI

Regarding CGTTAT, the binding signal in the assay with FLI1 was 1.14 fold enrichment (6-mer frequency, TF over GST control); with ELK1, 1.11 fold enrichment (6-mer frequency, TF over GST control); with GABPA it was 1.11 fold enrichment (6-mer frequency, TF over GST control); in the assay with ERG, 1.1 fold enrichment (6-mer frequency, TF over GST control); with ELF1, 1.17 fold enrichment (6-mer frequency, TF over GST control); with EHF, 1.07 fold enrichment (6-mer frequency, TF over GST control). Further, the binding signal with SPI1 is 1.11 fold enrichment (6-mer frequency, TF over GST control); in the assay with SPIB, 1.16 fold enrichment (6-mer frequency, TF over GST control); in the assay with ELK3 it was 1.26 fold enrichment (6-mer frequency, TF over GST control); with FEV it was 1.03 fold enrichment (6-mer frequency, TF over GST control); in the assay with ETV5, 1.15 fold enrichment (6-mer frequency, TF over GST control); with SPIC, 1.23 fold enrichment (6-mer frequency, TF over GST control). In addition, the binding signal was 1.16 fold enrichment (6-mer frequency, TF over GST control) with ELF4; 1.15 fold enrichment (6-mer frequency, TF over GST control) with ELK4; 1.21 fold enrichment (6-mer frequency, TF over GST control) with ETV2; 1.04 fold enrichment (6-mer frequency, TF over GST control) in the assay with ELF3; 1.05 fold enrichment (6-mer frequency, TF over GST control) in the assay with CRX.
